About 4,200 (1.4%) of roughly 290,000 compounds were called active.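 The calls were made as follows: active = binding response more than 3 SD above or below the average of its plate-row segment, actives on both sides; inconclusive = wells at one plate position flagged as instrument error; inactive = the rest.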 The entries come from a sample that favours actives as a whole.

Sequence of Mitogen-activated protein kinase kinase kinase 3 (Homo sapiens) (Q99759 whole entry, looked up): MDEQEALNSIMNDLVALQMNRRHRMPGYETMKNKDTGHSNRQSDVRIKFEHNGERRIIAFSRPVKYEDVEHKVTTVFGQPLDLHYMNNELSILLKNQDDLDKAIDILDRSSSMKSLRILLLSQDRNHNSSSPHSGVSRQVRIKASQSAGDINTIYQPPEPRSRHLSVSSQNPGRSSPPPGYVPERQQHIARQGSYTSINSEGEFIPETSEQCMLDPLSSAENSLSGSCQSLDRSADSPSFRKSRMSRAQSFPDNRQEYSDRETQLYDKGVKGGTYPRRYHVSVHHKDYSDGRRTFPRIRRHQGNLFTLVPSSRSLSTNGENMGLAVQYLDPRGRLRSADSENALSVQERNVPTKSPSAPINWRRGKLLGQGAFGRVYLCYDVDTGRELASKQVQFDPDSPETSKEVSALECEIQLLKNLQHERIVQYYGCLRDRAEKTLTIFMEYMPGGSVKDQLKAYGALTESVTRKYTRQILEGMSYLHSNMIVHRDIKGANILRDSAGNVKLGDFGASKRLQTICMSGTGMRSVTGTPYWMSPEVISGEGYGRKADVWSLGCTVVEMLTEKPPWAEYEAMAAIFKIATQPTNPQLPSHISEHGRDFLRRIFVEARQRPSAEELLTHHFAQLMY

This assay concerns the target Mitogen-activated protein kinase kinase kinase 3 (Homo sapiens) (UniProt Q99759). Put plainly: modulators of MEKK3-MEK5 PB1 binding, primary screen, biochemical, wildtype MEKK3, multiplex bead flow cytometry, Alexa488-MEK5 (AID 1529).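 Also: Alexa488 bead fluorescence after subtracting the streptavidin-only scavenger bead signal.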 To be noted: bead-based flow cytometry, Alexa488-MEK5 binding to MEKK3; at 10 µM; actives lie on both sides; 0 = blocked by unlabeled MEK5, 100 = vehicle. A general note: A flow cytometer gives signals particle by particle.
Take `COc1ccc(S(=O)(=O)N2CCOC2CNC(=O)C(=O)NCc2ccc(F)cc2)cc1` (stereo not drawn): the binding response (% of control) was 98% (inactive). For `N=C1/C(=C/c2cccn2-c2cccc([N+](=O)[O-])c2)C(=O)N=C2SC=CN12` the value was 135% (active). Regarding `CCOC(=O)c1ccc(NC(=O)c2c(N)n(C)c(=O)[nH]c2=O)cc1`, the binding response (% of control) is 89% (inactive). For `Cc1csc(NC(=O)CSc2ccc(-c3ccc(F)cc3)nn2)n1` the value was 100% (inactive); for `C#CCNC(=O)[C@H](Cc1ccc(C(=O)c2ccccc2)cc1)NC(=O)OC(C)(C)C`, 101% (inactive). On to `Cc1cc(=O)cc(C)n1-c1ccc(Cl)c(Cl)c1`, for which the binding response (% of control) was 96% (inactive).

For the compound `COc1ccc(N2CCN(C(=O)c3cccs3)CC2)cc1`, the binding response (% of control) is 97% (inactive). With `Cc1nn(-c2ccccc2)c(Cl)c1C(=O)Nc1ccccc1`, the binding response (% of control) is 98% (inactive). For `COC(=O)c1ccc(NC(=O)c2cc3c(CO)cnc(C)c3oc2=Nc2cccc(C(N)=O)c2)cc1` the value was 102% (inactive); for `O=C(CCCO)N/N=C/c1cc(Br)ccc1O`, 129% (active); for `O=c1c2c(-c3ccccc3)ccnc2[nH]n1-c1ccccc1`, 109% (inactive). For `O=C(Cc1cc(=O)[nH][nH]1)N/N=C/c1ccccc1[N+](=O)[O-]` the value was 121% (inactive); for `COc1ccc(Cl)cc1NC(=O)C(C)N1CCc2ccccc21` (stereo not drawn), 100% (inactive); for `COc1ccc(C(=O)NCC(=O)N/N=C/c2ccc([N+](=O)[O-])o2)cc1OC`, 133% (active). The figure for `O=c1c2ccccc2c(-c2ccc(Br)cc2)nn1Cc1ccccc1` is 109% (inactive). As to `CCOc1ccccc1NC(=S)N1CCN(c2cccc(C)c2C)CC1`, the binding response (% of control) is 102% (inactive).

For the compound `O=C(O)c1cccnc1NC1CCCC1`, the binding response (% of control) was 80% [inhibitor] (active). Regarding `CCCCc1nnc(NC(=O)CSc2nc(C)cc(=O)[nH]2)s1`, the binding response (% of control) is 98% (inactive).

Take `COc1cccc(NC(=O)[C@H](Cc2c[nH]c3ccccc23)NC(=O)[C@@H]2Cc3ccccc3CN2)c1`: the binding response (% of control) is 101% (inactive). For `CCOC(=O)N1CCN(CCC(=O)Nc2cc(OC)ccc2OC)CC1` the value was 96% (inactive).

Consider `O=C(CSc1nccc(=O)[nH]1)Nc1ccc(N2CCOCC2)c(Cl)c1`, for which the binding response (% of control) was 99% (inactive). For `Cc1nonc1C1CCCN1Cc1nc(-c2ccc(F)cc2F)oc1C` (stereo not drawn) the value was 85% (inactive); for `CCn1cc(CN2CCN(CC(C)(C)C)C(CCO)C2)c2ccccc21` (stereo not drawn), 107% (inactive). For `COc1ccc(Cc2nc3ccc(C(=O)N4CCC(N(C)C)C4)cc3o2)cc1` (stereo not drawn), the binding response (% of control) is 97% (inactive). The figure for `COc1ccc(CCN(C)C(=O)C23CC4CC(CC(Cl)(C4)C2)C3)cc1OC` is 102% (inactive). With `C/C(CC(=O)NC(C)(C)C)=N\NC(=O)c1ccco1`, the binding response (% of control) is 140% (active). As to `COCCN1C=C2C(=O)C(C)(OC(=O)C3CCCC3)C(=O)C=C2C=C1c1ccsc1` (stereo not drawn), the binding response (% of control) is 133% (active). The figure for `Cc1cc(=O)oc2cc(OCC(=O)N3CCN(c4ccc(F)cc4)CC3)c(Cl)cc12` is 101% (inactive); for `COc1cc(NC(=O)CN2C(=O)NC(C)(c3ccc(OC(F)F)cc3)C2=O)cc(OC)c1OC` (stereo not drawn) it is 100% (inactive); for `COc1ccc(/C=C/c2c(-c3cccc(C)c3)oc3ccc(-c4ccc5c(c4)OCO5)cc23)cc1` it is 94% (inactive). The figure for `Cc1csc(NC(=O)CSc2nnc(-c3cccnc3)o2)n1` is 99% (inactive). The figure for `COc1ccc(OCCC(=O)c2ccc(OC)cc2)cc1` is 102% (inactive); for `CCN1/C(=C\c2ccc3ccccc3[n+]2CC)Sc2cc(C)ccc21` it is 70% [inhibitor] (active).

As to `CC(=O)C(C)n1cnc2scc(-c3ccc(C)cc3)c2c1=O` (stereo not drawn), the binding response (% of control) is 98% (inactive).

For the compound `CC(C)Nc1nnc(SCC(=O)/C=C2\N(C)c3ccccc3C2(C)C)s1`, the binding response (% of control) was 101% (inactive). `Cc1ccc2c(C)c(C(=O)N3CCN(c4ccncc4)CC3)oc2c1C`: the binding response (% of control) was 106% (inactive). Regarding `O=C(CN1CCN(Cc2ccccc2)CC1)Nc1ccc(F)c(F)c1`, the binding response (% of control) was 104% (inactive). For `COc1ccc(OCC(=O)NNC(=O)c2cccc(C)c2)cc1` the value was 103% (inactive); for `O=C(NC1CCCCCC1)c1cccnc1Sc1ccc(Cl)cc1`, 91% (inactive); for `N#C/C(=C\C1=C(N2CCOCC2)C(=C\c2ccccc2)/CC1)C(=O)Nc1ccccc1F`, 8% [inhibitor] (active). Regarding `COc1ccc(Cl)cc1NC(=O)CCS(=O)(=O)c1ccc(Br)cc1`, the binding response (% of control) is 80% [inhibitor] (active). For `CC(=O)Nc1ccc(S(=O)(=O)N2CCC(C(=O)NC3CC3)CC2)cc1` the value was 104% (inactive). The figure for `Cc1cccc(N2CCN(S(=O)(=O)c3ccc(-c4cc(C)no4)s3)CC2C)c1` (stereo not drawn) is 97% (inactive); for `Fc1ccccc1COc1cccc2cccnc12` it is 105% (inactive); for `Cc1[nH]c(=O)c(C(=O)/C=C/c2ccccc2)c2c1CCCC2` it is 107% (inactive). In the case of `Cc1[nH][nH]c(=O)c1C(c1ccc(-c2ccc(Cl)cc2)o1)c1c(C)[nH][nH]c1=O`, the binding response (% of control) was 95% (inactive). The figure for `CCOc1ccccc1NC(=O)C1CCCN(S(=O)(=O)c2ccccc2)C1` (stereo not drawn) is 100% (inactive); for `CC1Cc2ccccc2N1C1=CC(=O)CC(C)(C)C1` (stereo not drawn) it is 100% (inactive).

The values above are taken from PubChem BioAssay AID1529 (NMMLSC, 2009).
